Assay results from PubChem BioAssay AID1159580 (chemical genetic matrix, 2015).
In all, about 5,500 compounds went through this assay and about 2,000 (36%) were called active. Another 18% or so got no clear call; they are omitted. Rule as the data show it: active = normalized growth mostly below about 0.91 (no sharp cut-off); inconclusive = no clear call, values can overlap the other calls; inactive = mostly above about 0.92. This is one part of the list.

Experiment: chemical genetic growth profiling, strain panel (AID 1159580);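 also: tested at 20 µM; growth read once vehicle control cultures reached saturation at 30 °C; 1 = growth at the plate median or of vehicle wells; lower values mean less growth of the strain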
Conditions: S. cerevisiae deletion strains, growth OD
[1] = locus YDL101C, strain DUN1, hits give low values
[2] = locus YHR030C, strain SLT2, hits give low values
[3] = locus YAR019C, strain CDC15, hits give low values
[4] = locus YBL105C, strain PKC1, hits give low values
[5] = locus YBR135W, strain CKS1, hits give low values
[6] = locus YBR136W, strain MEC1, hits give low values
[7] = locus YBR160W, strain CDC28, hits give low values
[8] = locus YDL017W, strain CDC7, hits give low values
[9] = locus YDL028C, strain MPS1, hits give low values
[10] = locus YDL108W, strain KIN28, hits give low values
[11] = locus YDL132W, strain cdc53, hits give low values
[12] = locus YDL214C, strain PRR2, hits give low values
[13] = locus YDR052C, strain DBF4, hits give low values
[14] = locus YDR054C, strain cdc34, hits give low values
[15] = locus YDR226W, strain ADK1, hits give low values
[16] = locus YDR477W, strain SNF1, hits give low values
[17] = locus YER123W, strain YCK3, hits give low values
[18] = locus YER133W, strain GLC7, hits give low values
[19] = locus YFL009W, strain cdc4, hits give low values
[20] = locus YFL029C, strain CAK1, hits give low values
[21] = locus YFR003C, strain YPI1, hits give low values
[22] = locus YFR019W, strain FAB1, hits give low values
[23] = locus YFR028C, strain CDC14, hits give low values
[24] = locus YGR040W, strain KSS1, hits give low values
[25] = locus YGR052W, strain FMP48, hits give low values
[26] = locus YGR092W, strain DBF2, hits give low values
[27] = locus YHR079C, strain IRE1, hits give low values
[28] = locus YHR082C, strain KSP1, hits give low values
[29] = locus YHR205W, strain SCH9, hits give low values
[30] = locus YIL147C, strain SLN1, hits give low values
[31] = locus YJL095W, strain BCK1, hits give low values
[32] = locus YJL128C, strain PBS2, hits give low values
[33] = locus YJL157C, strain FAR1, hits give low values
[34] = locus YJR016C, strain ILV3, hits give low values
[35] = locus YJR066W, strain TOR1 (second series), hits give low values
[36] = locus YJR066W, strain TOR1, hits give low values
[37] = locus YKL048C, strain ELM1, hits give low values
[38] = locus YKL067W, strain YNK1, hits give low values
[39] = locus YKL101W, strain HSL1, hits give low values
[40] = locus YKL193C, strain SDS22, hits give low values
[41] = locus YKL203C, strain TOR2, hits give low values
[42] = locus YLR113W, strain HOG1, hits give low values
[43] = locus YLR133W, strain CKI1, hits give low values
[44] = locus YLR403W, strain SFP1, hits give low values
[45] = locus YML070W, strain DAK1, hits give low values
[46] = locus YMR001C, strain CDC5, hits give low values
[47] = locus YMR205C, strain PFK2 (second series), hits give low values
[48] = locus YMR277W, strain FCP1, hits give low values
[49] = locus YNL006W, strain LST8, hits give low values
[50] = locus YNL020C, strain ARK1, hits give low values
[51] = locus YNL161W, strain CBK1, hits give low values
[52] = locus YNL183C, strain NPR1, hits give low values
[53] = locus YNL207W, strain RIO2, hits give low values
[54] = locus YNL222W, strain SSU72, hits give low values
[55] = locus YNL307C, strain MCK1 (second series), hits give low values
[56] = locus YOL078W, strain AVO1, hits give low values
[57] = locus YOL136C, strain PFK27, hits give low values
[58] = locus YOR061W, strain CKA2, hits give low values
[59] = locus YOR119C, strain RIO1, hits give low values
[60] = locus YOR231W, strain MKK1, hits give low values
[61] = locus YOR329C, strain SCD5, hits give low values
[62] = locus YPL031C, strain PHO85, hits give low values
[63] = locus YPL153C, strain RAD53, hits give low values
[64] = locus YPL204W, strain HRR25, hits give low values
[65] = locus YPL209C, strain IPL1, hits give low values
[66] = locus YPL256C, strain CLN2, hits give low values
[67] = locus YPR025C, strain CCL1, hits give low values
[68] = locus YPR106W, strain ISR1, hits give low values
[69] = locus YPR111W, strain DBF20, hits give low values
[70] = strain NNK1, hits give low values
[71] = strain TSCII, hits give low values

Measured: normalized growth

COc1ccccc1N1CC(C)(C)C(=O)N(C(=O)c2c(F)cccc2Cl)C1=S
inactive: locus YAL013W, strain DEP1, hits give low values 1.02 | locus YBR229C, strain ROT2, hits give low values 1.02 | locus YCL061C, strain MRC1, hits give low values 1.02 | [1] 1.03 | locus YDR150W, strain NUM1, hits give low values 0.933 | locus YEL061C, strain CIN8, hits give low values 0.985 | locus YGR078C, strain PAC10, hits give low values 1.02 | [2] 1.01 | locus YHR087W, strain rtc3, hits give low values 0.986 | locus YJL187C, strain SWE1, hits give low values 1.02 | locus YJR043C, strain POL32, hits give low values 1.03 | locus YJR075W, strain HOC1, hits give low values 1 | locus YKL190W, strain CNB1, hits give low values 1 | locus YLR039C, strain RIC1, hits give low values 0.862 | locus YLR058C, strain SHM2 (second series), hits give low values 0.995 | locus YLR085C, strain ARP6, hits give low values 0.984 | locus YLR262C, strain YPT6, hits give low values 0.86 | locus YML094W, strain GIM5, hits give low values 1 | locus YMR219W, strain ESC1, hits give low values 1.02 | locus YMR263W, strain SAP30, hits give low values 0.954 | locus YNL128W, strain TEP1, hits give low values 1.02 | locus YNL153C, strain GIM3, hits give low values 1 | locus YNL298W, strain CLA4 (second series), hits give low values 1.01 | locus YNL322C, strain KRE1, hits give low values 1.01 | locus YNR030W, strain Alg12, hits give low values 1 | locus YPL055C, strain LGE1, hits give low values 0.899 | locus YPL241C, strain CIN2, hits give low values 1.01 | locus YPR135W, strain CTF4, hits give low values 0.985

O=C(Nc1cc(Cl)cc(Cl)c1)c1cc(Cl)ccc1O
active: [13] 0.91 | [26] 0.321 | [2] 0.799 | [29] 0.504 | [33] 0.648 | [37] 0.802 | [42] 0.844 | [44] 0.642 | [50] 0.68 | [55] 0.615 | [66] 0.836
inactive: [3] 0.93 | [4] 0.94 | [5] 0.922 | [6] 0.943 | [7] 0.934 | [8] 0.936 | [9] 0.94 | [1] 0.981 | [10] 0.924 | [11] 0.917 | [12] 0.785 | [14] 0.921 | [15] 0.973 | [16] 0.838 | [17] 0.75 | [18] 0.74 | [19] 0.924 | [20] 0.923 | [21] 0.935 | [22] 0.83 | [23] 0.928 | [24] 0.836 | [25] 0.785 | [27] 0.584 | [28] 0.853 | [30] 0.94 | [31] 0.751 | [32] 0.917 | [34] 0.924 | [35] 0.668 | [36] 0.705 | [38] 0.759 | [39] 0.827 | [40] 0.93 | [41] 0.818 | [43] 0.779 | [45] 0.805 | [46] 0.93 | [47] 0.784 | [48] 0.927 | [49] 0.923 | [51] 0.936 | [52] 0.899 | [53] 0.939 | [54] 0.924 | [56] 0.925 | [57] 0.797 | [58] 0.693 | [59] 0.858 | [60] 0.843 | [61] 0.939 | [62] 0.823 | [63] 0.801 | [64] 0.722 | [65] 0.925 | [67] 0.936 | [68] 0.956 | [69] 0.95 | [70] 0.965 | [71] 0.938

O=C(Nc1ccc(F)cc1F)c1cc(Cl)ccc1O
inactive: [3] 0.935 | [4] 0.933 | [5] 0.943 | [6] 0.94 | [7] 0.945 | [8] 0.935 | [9] 0.937 | [1] 0.979 | [10] 0.936 | [11] 0.97 | [12] 0.876 | [13] 0.926 | [14] 0.928 | [15] 0.931 | [16] 0.947 | [17] 0.864 | [18] 0.9 | [19] 0.923 | [20] 0.941 | [21] 0.929 | [22] 0.933 | [23] 0.925 | [24] 0.952 | [25] 1 | [26] 0.683 | [2] 0.927 | [27] 0.845 | [28] 0.989 | [29] 0.694 | [30] 0.938 | [31] 0.877 | [32] 0.918 | [33] 0.827 | [34] 0.939 | [35] 0.952 | [36] 1.03 | [37] 0.935 | [38] 0.884 | [39] 0.961 | [40] 0.941 | [41] 1.03 | [42] 0.98 | [43] 0.889 | [44] 0.708 | [45] 0.936 | [46] 0.94 | [47] 0.901 | [48] 0.952 | [49] 0.938 | [50] 0.84 | [51] 0.934 | [52] 1.02 | [53] 0.944 | [54] 0.939 | [55] 0.857 | [56] 0.939 | [57] 0.909 | [58] 0.89 | [59] 1.01 | [60] 0.996 | [61] 0.939 | [62] 0.928 | [63] 0.922 | [64] 0.915 | [65] 0.937 | [66] 0.927 | [67] 0.945 | [68] 0.94 | [69] 0.947 | [70] 0.965 | [71] 0.934
